The values below come from PubChem BioAssay.

The source made the active and inactive calls.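 How the source made its calls, unless noted: active means inhibition of the reporter signal at or above 50%; inactive means inhibition below 50%.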

Experiment [1] can be described thus: inhibitors of TNFa-induced NFkB p65 translocation, primary screen, imaging, HUVEC, MLSMR starter and 10KST1 sets (AID 438;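 active means inhibition above 20% together with a positive visual image hit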;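 further: compound added about 3h40 before a 20 min TNFalpha stimulation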;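 on inhibition: signal is the nuclear over cytoplasmic p65 intensity ratio per well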). The settings on record: HUVEC TNFa-induced p65 nuclear translocation; cell count: measured here: nuclei count (cytotoxicity indicator), at 2.08 µM unless noted; inhibition: at 2 µM, stronger effect = higher value unless noted.
A short description of experiment [2]: inhibitors of mutant huntingtin aggregation, primary screen, imaging, exon1htt(103Q)mCFP cells, high-content imaging (AID 483;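 active means visual image review flags a hit and inhibition of aggregation exceeds 20%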;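 further: compound exposure lasted 3 days before fixation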;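 on nuclei count: percent of the per-plate median nuclei count of sample wells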). The following applies: exon1htt(103Q)mCFP cell line, aggregate imaging, at 2 µM; inhibition of aggregation: stronger effect = higher value; nuclei count: measured here: cell count, toxicity.
Experiment [3] in a line: inhibitors of E-selectin induction by TNFa, primary screen, imaging, HUVEC, immunofluorescence, MLSMR starter and 10KST1 sets (AID 487;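 active means visually confirmed hit in the image check and inhibition above 20%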;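 on inhibition: signal is fraction of cell area covered by stained E-selectin grains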;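 on nuclei count: 100% = median nuclei count of all wells on the same plate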). The settings on record: HUVEC TNFalpha-induced E-selectin immunofluorescence imaging, at 2 µM; inhibition: stronger effect = higher value; nuclei count: measured here: cell number, toxicity.
Experiment [4] has as its target Voltage-gated potassium channel subunit beta-2 (Rattus norvegicus) (UniProt P62483). The experiment is described as follows: KvBeta enzyme negative modulators, primary screen, biochemical, NADPH fluorescence (AID 622;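 active means fluorescence slope higher than the sample average by over 3 SD, cut at about -0.22 in these data, passing the limit was not always enough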;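 further: slope of raw intensity against log time taken from 70 to 1610 s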). The settings on record: recombinant KvBeta, 4-cyanobenzaldehyde reduction, at 10 µM, stronger effect = higher value.
The target is the same in experiment [5]. The experiment is described as follows: KvBeta positive modulators, primary screen, biochemical, NADPH fluorescence (AID 623;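 active means NADPH fluorescence slope more negative than the mean of all samples by about 3 SD, 99.7% confidence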;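 further: fluorescence intensity change per second fitted from 20 to 320 s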). The following applies: Recombinant KvBeta, NADPH fluorescence decrease slope, 10 min; at 10 µM; stronger effect = lower value.
Experiment [6] has as its target Alpha-2C adrenergic receptor (Homo sapiens) (UniProt P18825). The experiment is described as follows: modulators of alpha2C/GIRK thallium flux, primary screen, cell-based, HEK293 alpha2C/GIRK1/2 (AID 624;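 active means fluorescence slope after compound addition differing from the mean of all screened samples at 99.7% confidence, in either direction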;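 further: slope of fluorescence ratio to pre-addition baseline per second over 15 to 24 s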). The following applies: thallium flux BTC fluorescence, at 10 µM, actives lie on both sides.
Experiment [7] can be described thus: inhibitors of Sendai virus-induced IRF3 signaling, primary screen, TLR/RLR signaling modifier project, cell-based, Sendai virus stimulus, luciferase, 10K MLSCN set (AID 602276;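 active means inhibition at or above 50% at 10 µM; inactive means inhibition below 50%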;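 further: firefly luciferase from ISG56 promoter only with Renilla not read in this screen; 0% = Sendai virus plus DMSO and 100% = medium plus DMSO without virus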). The settings on record: HEK293 RL24 IRF3 luciferase reporter, at 10 µM, stronger effect = higher value. (In a reporter assay the amount or activity of a reporter protein is the signal.)
Experiment [8] can be described thus: inhibitors of poly I:C-induced TLR3 signaling, primary screen, cell-based, poly I:C stimulus, luciferase, 10K MLSCN set (AID 602277). The following applies: HEK293-TLR3 RL24 IRF3 luciferase reporter, at 10 µM, stronger effect = higher value.

Sequence of Alpha-2C adrenergic receptor (Homo sapiens) (P18825 whole entry, looked up): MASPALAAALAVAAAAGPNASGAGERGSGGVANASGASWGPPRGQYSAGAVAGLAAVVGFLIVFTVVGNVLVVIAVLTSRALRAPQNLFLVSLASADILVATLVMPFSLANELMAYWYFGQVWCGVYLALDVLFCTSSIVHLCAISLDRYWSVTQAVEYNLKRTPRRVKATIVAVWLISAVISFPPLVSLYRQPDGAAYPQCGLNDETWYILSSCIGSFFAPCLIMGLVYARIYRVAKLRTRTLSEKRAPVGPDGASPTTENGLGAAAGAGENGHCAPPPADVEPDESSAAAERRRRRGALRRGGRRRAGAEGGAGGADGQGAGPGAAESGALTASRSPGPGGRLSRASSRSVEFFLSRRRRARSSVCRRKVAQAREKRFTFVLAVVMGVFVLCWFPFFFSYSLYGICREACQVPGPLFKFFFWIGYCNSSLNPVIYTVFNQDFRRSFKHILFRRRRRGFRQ
Sequence of Voltage-gated potassium channel subunit beta-2 (Rattus norvegicus) (P62483 whole entry, looked up): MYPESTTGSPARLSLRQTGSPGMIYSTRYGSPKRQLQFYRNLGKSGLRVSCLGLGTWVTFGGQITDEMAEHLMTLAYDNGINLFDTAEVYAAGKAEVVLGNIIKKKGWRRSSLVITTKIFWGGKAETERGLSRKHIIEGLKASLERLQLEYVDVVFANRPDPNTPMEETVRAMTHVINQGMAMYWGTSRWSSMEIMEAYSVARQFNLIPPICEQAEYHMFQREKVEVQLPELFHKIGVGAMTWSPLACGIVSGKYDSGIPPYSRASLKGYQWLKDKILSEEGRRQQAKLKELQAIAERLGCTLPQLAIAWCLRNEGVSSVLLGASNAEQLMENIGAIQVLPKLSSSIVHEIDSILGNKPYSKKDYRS

Usually inhibition stands for the drop in the measured response relative to a control, in per cent. Regarding `COc1ccc(CN2CCN(C(=O)Cc3ccccc3)CC2)c(OC)c1`, the cell count in experiment [1] is 402. The inhibition was 2.1% (inactive) in experiment [1], -13.2% (inactive) in experiment [3], 15.3% (inactive) in experiment [7] and 25.6% (inactive) in experiment [8]. Further, the inhibition of aggregation in experiment [2] is 8% (inactive). Besides, the figures for the nuclei count in experiment [2] and in experiment [3] were 94% and 114%, respectively. Besides, the fluorescence slope in experiment [4] is -0.6 (inactive). Further, the NADPH fluorescence slope in experiment [5] is 1.9e-05 (inactive). The slope in experiment [6] was 0.00526 (inactive).
Consider `CCCCn1c(O)c(C(C)=NC(Cc2c[nH]c3ccccc23)C(=O)OC)c(=O)[nH]c1=O` (stereo not given), for which, in experiment [1], the cell count worked out at 536. Moreover, the inhibition in experiment [1] is -3.4% (inactive); in experiment [3] it was 33.5% (inactive); in experiment [7], 0.703% (inactive); in experiment [8] it was 14.9% (inactive). For the same compound, in experiment [2], the inhibition of aggregation is 9.6% (inactive). The nuclei count is 79.6% in experiment [2] and 112% in experiment [3]. Moreover, the fluorescence slope in experiment [4] was -0.499 (inactive). In experiment [5], the NADPH fluorescence slope was 1.8e-05 (inactive). Further, the slope in experiment [6] was 0.00457 (inactive).
Take `C=CCn1c(O)c(C(C)=NCc2cccnc2)c(=O)[nH]c1=O`: the cell count in experiment [1] was determined as 364. Further, the inhibition in experiment [1] was -1% (inactive); in experiment [3], -99.8% (inactive); in experiment [7] it was 9.61% (inactive); in experiment [8], 32.6% (inactive). In experiment [2], the inhibition of aggregation is 15.3% (inactive). Moreover, the nuclei count came to 96% in experiment [2] and 162% in experiment [3]. Further, in experiment [4], the fluorescence slope was -0.429 (inactive). Besides, the NADPH fluorescence slope in experiment [5] was -4.2e-05 (inactive). Moreover, the slope in experiment [6] was 0.00457 (inactive).
For `CC(C)(C)P(=O)(c1ccncc1)N1CCCC1` (stereo not given), the cell count in experiment [1] turned out to be 520. Further, the inhibition in experiment [1] was -2.4% (inactive); in experiment [3] it was -21% (inactive); in experiment [7] it was 14.9% (inactive); in experiment [8], 22.7% (inactive). Also, the inhibition of aggregation in experiment [2] was -2.3% (inactive). For the same compound, the nuclei count turned out to be 113% in experiment [2] and 115% in experiment [3]. For the same compound, the fluorescence slope in experiment [4] is -0.275 (inactive). Besides, the NADPH fluorescence slope in experiment [5] is -4.3e-05 (inactive). For the same compound, in experiment [6], the slope was 0.00562 (inactive).
As for `COc1ccc(C(=O)C(C)(C)NO)cc1`, in experiment [1], the cell count stood at 653. Also, the inhibition is -4.6% (inactive) in experiment [1], -81.1% (inactive) in experiment [3], 12.6% (inactive) in experiment [7] and 26.7% (inactive) in experiment [8]. For the same compound, in experiment [2], the inhibition of aggregation is 12.4% (inactive). In addition, the nuclei count in experiment [2] was determined as 94.3%; in experiment [3], 119%. Further, the fluorescence slope in experiment [4] was -0.62 (inactive). The NADPH fluorescence slope in experiment [5] is 1.3e-05 (inactive). Further, in experiment [6], the slope was 0.00701 (inactive).
In the case of `N=C(N)c1c(O)n(C2CCCCC2)c(=O)n(C2CCCCC2)c1=O`, in experiment [1], the cell count turned out to be 460. In addition, the inhibition was -13.4% (inactive) in experiment [1], -11% (inactive) in experiment [3], 16.7% (inactive) in experiment [7] and 31.3% (inactive) in experiment [8]. In experiment [2], the inhibition of aggregation is -10.9% (inactive). Further, the nuclei count in experiment [2] stood at 102%; in experiment [3] it was 89.8%. In addition, the fluorescence slope in experiment [4] was -0.502 (inactive). Moreover, in experiment [5], the NADPH fluorescence slope was -1.1e-05 (inactive). For the same compound, in experiment [6], the slope was 0.00599 (inactive).
The compound `COc1ccccc1/C=C1/C(=N/O)C2CCN1CC2` had a cell count in experiment [1] of 548. Further, the inhibition is -15% (inactive) in experiment [1], 42.2% (inactive) in experiment [3], 9.04% (inactive) in experiment [7] and 36.5% (inactive) in experiment [8]. In addition, in experiment [2], the inhibition of aggregation was -6.2% (inactive). The nuclei count in experiment [2] was determined as 76.9%; in experiment [3], 105%. For the same compound, the fluorescence slope in experiment [4] was -0.467 (inactive). The NADPH fluorescence slope in experiment [5] was -1.3e-05 (inactive). Moreover, in experiment [6], the slope is 0.00314 (inactive).
In experiment [1], `COC(=O)C1C2c3ccccc3OC1(C)N=c1s/c(=C/c3cnn(C)c3C)c(=O)n12` (stereo not given) displayed a cell count of 469. Further, the inhibition in experiment [1] is 10.9% (inactive); in experiment [3], -82.7% (inactive); in experiment [7], 15.6% (inactive); in experiment [8], 23.4% (inactive). Moreover, the inhibition of aggregation in experiment [2] was 0.9% (inactive). The nuclei count in experiment [2] came to 115%; in experiment [3], 112%. Besides, the fluorescence slope in experiment [4] was -0.332 (inactive). In experiment [5], the NADPH fluorescence slope was -4.9e-05 (inactive). Also, the slope in experiment [6] was 0.00428 (inactive).
On to `Cc1ccnc(-n2c(-c3ccco3)nc3ccccc3c2=O)c1`, for which, in experiment [1], the cell count turned out to be 445. Further, the inhibition in experiment [1] is 10.2% (inactive); in experiment [3], -4.3% (inactive); in experiment [7], 6.03% (inactive); in experiment [8], -0.166% (inactive). Further, in experiment [2], the inhibition of aggregation is -19.2% (inactive). Besides, the nuclei count in experiment [2] is 115%; in experiment [3], 106%. In experiment [4], the fluorescence slope is -0.508 (inactive). In addition, the NADPH fluorescence slope in experiment [5] was -3.8e-05 (inactive). The slope in experiment [6] is 0.0068 (inactive).
In the case of `CCCCn1c(O)c(C=NC2CCCCC2N)c(=O)[nH]c1=O` (stereo not given), in experiment [1], the cell count was determined as 747. The inhibition is -6% (inactive) in experiment [1], -67.3% (inactive) in experiment [3], 8.89% (inactive) in experiment [7] and 26.1% (inactive) in experiment [8]. In addition, the inhibition of aggregation in experiment [2] is 4.3% (inactive). Also, the nuclei count in experiment [2] amounted to 113%; in experiment [3], 119%. Further, the fluorescence slope in experiment [4] was -0.61 (inactive). In experiment [5], the NADPH fluorescence slope was -4e-05 (inactive). Also, the slope in experiment [6] was 0.00682 (inactive).
